Results reported in PubChem BioAssay (EPA / NIEHS).
Records with an inconclusive call do not appear. Some compounds were tested as several samples or in several runs, with calls that do not always agree. Calls of active or inactive are those of the source. Rule for the calls, unless noted: active = hit-call score of the fitted dose curve at least 0.9, where 1 is the maximum; inactive = score below 0.9.

Assays:
[1] = CCTE_Shafer_MEA_dev_firing_rate_mean: CCTE's Neural Network Formation Assay for Mean Firing Rate, Shafer Lab (AID 2284031);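 for AC50: curve fitted for loss of firing so AC50 reflects decreased mean firing rate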
How it was run: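 Extracellular spike frequency, AUC over DIV 5–12 recordings, in rat cortical neuron MEA cultures dosed from plating; loss direction vs DMSO.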

[2] = CCTE_Shafer_MEA_dev_per_burst_spike_percent: CCTE's Neural Network Formation Assay for Percent of Spikes in a Burst, Shafer Lab (AID 2284032);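 for AC50: fitted as a decrease in burst spike percentage below DMSO baseline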
How it was run: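 Value is trapezoidal AUC over recordings on days 5, 7, 9 and 12 of the well-mean fraction of spikes falling in single-electrode bursts; rat cortical cultures exposed continuously from plating, treatment renewed DIV 5 and 9, fitted downward against DMSO.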

[3] = CCTE_Shafer_MEA_dev_active_electrodes_number: CCTE's Neural Network Formation Assay for Number of Active Electrodes, Shafer Lab (AID 2284040; active = hit-call score of the fitted dose curve at least 0.9, where 1 is the maximum;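 for AC50: potency for loss of active electrodes versus DMSO so lower counts are hits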)
How it was run: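 Developing rat cortical networks on MEAs, exposed DIV 0–12. Value is the AUC of active-electrode counts (≥5 spikes/min) from days 5, 7, 9, 12, relative to DMSO.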

[4] = CCTE_Shafer_MEA_dev_burst_rate: CCTE's Neural Network Formation Assay for Burst Rate, Shafer Lab (AID 2284042);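 for AC50: potency for loss of burst rate below DMSO control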
How it was run: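 Developmental network assay measuring how 12-day exposure of rat cortical neuron cultures alters bursting on extracellular MEA recordings. Values are AUC of well-mean burst rate across four recording days, relative to DMSO vehicle.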

[5] = CCTE_Shafer_MEA_dev_per_burst_interspike_interval: CCTE's Neural Network Formation Assay for Burst Interspike Interval, Shafer Lab (AID 2284044);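 for AC50: potency for a decrease of within-burst interspike interval below DMSO level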
How it was run: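 Rat cortical primary cultures, 16 electrodes/well; compound from plating, renewed with full media change DIV 5 and 9. Spikes via adaptive detector; per-burst ISI well-mean over active bursting electrodes; AUC of DIV 5/7/9/12 recordings; loss-direction fit vs DMSO.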

[6] = CCTE_Shafer_MEA_dev_burst_duration_mean: CCTE's Neural Network Formation Assay for Mean Burst Duration, Shafer Lab (AID 2284045);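 for AC50: curve fitted for loss meaning shorter burst duration than DMSO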
How it was run: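 Network-formation assay in primary rat cortical neurons; treatment spans twelve days of development. Mean burst duration per well is integrated by trapezoidal AUC and fitted in the loss-of-signal direction against DMSO baseline.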

[7] = CCTE_Shafer_MEA_dev_interburst_interval_mean: CCTE's Neural Network Formation Assay for Mean Interburst Interval, Shafer Lab (AID 2284046);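 note: well-mean interburst interval of bursting electrodes as AUC over four recording days; curve fitted for decrease in interburst interval relative to DMSO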
How it was run: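 Network formation assay in primary rat cortical cultures, exposed from DIV 0 to 12. Mean interburst interval per well, integrated as AUC over four recordings.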

[8] = CCTE_Shafer_MEA_dev_network_spike_number: CCTE's Neural Network Formation Assay for Number of Network Spikes, Shafer Lab (AID 2284048);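 note: synchronized bursts across electrodes counted on days 5 7 9 12 and integrated as AUC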;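 for AC50: fit as a loss of signal meaning fewer network spikes than DMSO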
How it was run: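 Extracellular recordings from 16-electrode wells track network formation in rat cortical cultures under continuous treatment from plating. The endpoint is network spike number, expressed as AUC across DIV 5–12 relative to DMSO vehicle.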

[9] = CCTE_Shafer_MEA_dev_network_spike_peak: CCTE's Neural Network Formation Assay for Mean Number of Electrodes in Network Spike, Shafer Lab (AID 2284049);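 for AC50: fitted for loss of signal meaning fewer electrodes in network spikes than DMSO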
How it was run: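 Continuous 12-day exposure of rat cortical cultures, starting at plating, on MEA plates. Endpoint: electrodes participating in network-spike peaks, AUC across DIV 5–12, DMSO as negative control.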

[10] = CCTE_Shafer_MEA_dev_spike_duration_mean: CCTE's Neural Network Formation Assay for Mean Spike Duration, Shafer Lab (AID 2284051);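 note: mean network spike duration pooled as area under curve over DIV 5 to 12 recordings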;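 for AC50: potency for a decrease in mean network spike duration versus DMSO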
How it was run: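 With DMSO as baseline, loss of mean network spike duration was scored from extracellular recordings of rat cortical neurons on MEA plates. Exposure spanned plating to DIV 12; the four recording days were collapsed into one AUC value.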

[11] = CCTE_Shafer_MEA_dev_network_spike_duration_std: CCTE's Neural Network Formation Assay for Standard Deviation of Network Spike Duration, Shafer Lab (AID 2284052);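 note: area under curve of spike duration SD across recording days 5 to 12; hits are decreases in network spike duration SD versus DMSO vehicle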
How it was run: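 Developing networks of rat cortical neurons were exposed over twelve days in vitro on 48-well MEA plates. Trapezoidal AUC of recordings (DIV 5–12) was analysed for signal loss relative to DMSO vehicle.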

[12] = CCTE_Shafer_MEA_dev_per_network_spike_spike_number_mean: CCTE's Neural Network Formation Assay for Mean Number of Spikes in a Network Spike, Shafer Lab (AID 2284053)
How it was run: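 First, rat cortical cells (1.5 x 10^5/well) were seeded onto MEA wells; second, dosing began at plating and was refreshed on DIV 5 and 9; finally, network-spike spike counts across DIV 5–12 were summarized as AUC.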

[13] = CCTE_Shafer_MEA_dev_per_network_spike_spike_percent: CCTE's Neural Network Formation Assay for Percent of Spikes in a Network Spike, Shafer Lab (AID 2284054)
How it was run: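 Developing networks of rat cortical neurons are dosed at day 0 and recorded extracellularly four times up to day 12. The endpoint is the area under the curve of percent spikes in network spikes, fitted in the negative direction relative to DMSO.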

[14] = CCTE_Shafer_MEA_dev_LDH: CCTE's Lactate Dehydrogenase Assay for Cytotoxicity in the Neural Network Formation Assay, Shafer Lab (AID 2284068; active = hit-call score of the fitted dose curve at least 0.9, where 1 is the maximum;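 note: exposure for twelve days from plating with re-dosing on DIV 5 and 9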)
How it was run: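 Developing rat cortical networks on MEA plates are exposed to compound for 12 days from plating. LDH activity is measured spectrophotometrically, with DMSO as baseline.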

[15] = CCTE_Shafer_MEA_dev_mutual_information_norm: CCTE's Neural Network Formation Assay for Mutual Information Normalization, Shafer Lab (AID 2284091);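 for AC50: mutual information between electrodes summarised as area under curve across four recording days; potency is for a decrease in mutual information relative to DMSO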
How it was run: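 Exposure of primary rat cortical neurons began at plating and ran to DIV 12, with full media and treatment renewal after DIV 5 and 9 recordings. Mutual information AUC (DIV 5–12) was analysed for loss versus DMSO.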

[16] = CCTE_Shafer_MEA_dev_correlation_coefficient_mean: CCTE's Neural Network Formation Assay for Mean Correlation Coefficient, Shafer Lab (AID 2284093);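 for AC50: well mean pairwise spike train correlation integrated as AUC over recording days 5 to 12; potency fitted for loss of correlation relative to DMSO vehicle wells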
How it was run: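 Extracellular firing from rat cortical networks on 48-well MEAs, DMSO-referenced, negative fitting direction. Compound present from plating to DIV12; mean pairwise correlation per well integrated over DIV5–12 recordings by trapezoidal AUC.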

[17] = UKN2_HCS_IMR90_cell_viability: Viability Assessment in the University of Konstanz (UKN) Leist Lab Neural Crest Cell Migration Assay in human induced IMR90 Pluripotent Stem Cells (UKN2) (AID 2284233);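 note: viability of neural crest cells differentiated from IMR90 iPSC measured by calcein-AM fluorescence imaging; cells exposed to compound for 24 h after a 24 h migration phase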
How it was run: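 cMINC format, iPSC-derived neural crest (IMR90); 24 h migration (EGF/FGF, N2-S), then 24 h toxicant. Calcein-AM/H-33342 stain 30 min; fluorescence intensity by HCS; DMSO-normalised, bidirectional fitting.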

Measured: AC50

CCCCC(CC)COC(=O)c1cc(Br)c(Br)c(Br)c1Br (stereo not given)
active: [2] 18.8 µM | [3] 18.7 µM | [7] 16.8 µM | [9] 18.9 µM | [10] 17.7 µM | [12] 18.8 µM | [13] 18.9 µM | [14] 15.9 µM | [16] 18.8 µM
inactive: [1] | [4] | [5] | [6] | [8] | [11] | [15]

CP(=O)(O)CC[C@H](N)C(=O)O
not listed: [17]
inactive: all other assays above

C/C(=C/C=C/[C@@H](C)C(=O)O)[C@H]1CN[C@H](C(=O)O)[C@H]1CC(=O)O
active: [1] 68 nM | [2] 2.06 µM | [3] 0.97 µM | [4] 131 nM | [5] 1.33 µM | [6] 992 nM | [7] 0.0322 µM | [8] 0.0218 µM | [9] 1.83 µM | [10] 1.13 µM | [11] 259 nM | [12] 1.05 µM | [13] 2.33 µM | [14] 6.75 µM | [15] 0.0507 µM | [16] 1.56 µM
inactive: [1] | [2] | [3] | [4] | [5] | [6] | [7] | [8] | [9] | [10] | [11] | [12] | [13] | [15] | [16] | [17]

CC(=O)[O-].CC(=O)[O-].O.O.O.[Pb+2]
active: [2] 23.5 µM | [3] 22.3 µM | [8] 2.98 µM | [9] 12.5 µM | [10] 22.2 µM | [12] 20.2 µM | [13] 15 µM | [14] 23.7 µM | [16] 19.7 µM
inactive: [1] | [4] | [5] | [6] | [7] | [11] | [15] | [17]

NCCc1cc(O)c(O)cc1O
inactive: [1] | [4] | [5] | [6] | [7] | [8] | [11]
active: [2] 6.25 µM | [3] 4.79 µM | [9] 6.57 µM | [10] 5.15 µM | [12] 4.47 µM | [13] 10.1 µM | [14] 6.82 µM | [15] 3.2 µM | [16] 5.28 µM

C[n+]1ccc(-c2cc[n+](C)cc2)cc1
active: [1] 2290 nM | [2] 1.71 µM | [3] 1.25 µM | [4] 2290 nM | [5] 2.33 µM | [6] 2290 nM | [7] 1.16 µM | [8] 2.31 µM | [9] 1.38 µM | [10] 1.15 µM | [11] 1420 nM | [12] 1.44 µM | [13] 1.81 µM | [14] 1.71 µM | [15] 2.29 µM | [16] 1.63 µM
inactive: [17]

[O-][Cl+3]([O-])([O-])O
inactive: [17]
